The whole screen tested about 290,000 compounds, of which about 1,000 (0.34%) were called active. Rule as the data show it: active = inhibition above about 50% (passing the limit was not always enough); inconclusive = no clear call, values can overlap the other calls. Many of the other results were omitted from the sample, so actives are more common in it than they were.
Biological target: SUMO-conjugating enzyme UBC9 (Homo sapiens) (UniProt P63279)
Assay: inhibitors of in vitro SUMOylation cascade, primary screen, biochemical, HTRF, uHTS (AID 2006)
Details: HTRF SUMOylation assay, SAE1/SAE2 + UBC9, in vitro, at 35 µM, stronger effect = higher value

SUMO-conjugating enzyme UBC9 (Homo sapiens), sequence (P63279 whole entry, looked up): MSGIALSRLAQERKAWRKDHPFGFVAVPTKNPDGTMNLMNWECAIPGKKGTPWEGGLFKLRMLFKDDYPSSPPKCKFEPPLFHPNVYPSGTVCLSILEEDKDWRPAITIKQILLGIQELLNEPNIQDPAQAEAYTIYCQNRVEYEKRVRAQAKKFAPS

Question: How did the inhibition turn out when Cc1ccc2nc(-c3ccncc3)cc(C(=O)Nc3ccc4c(c3)OCCO4)c2c1 was run?
Answer: 23.4% (inactive)

Question: How did the inhibition turn out when CC(=O)N1CCC(N(C(=O)Nc2ccc(Cl)cc2)C(C)C)CC1 was run?
Answer: 13.1% (inactive)

Question: Which inhibition does the source give for N#CC1(NC(=O)COC(=O)CCN=C2NS(=O)(=O)c3ccccc32)CCCCC1 here?
Answer: 2.6% (inactive)

Question: Cc1cc(C(F)F)nn1CC(=O)NC1CCCCCC1 was tested. Which inhibition did it give?
Answer: 2.2% (inactive)

Question: For CCOc1ccc(C2/C(=C(/O)c3ccc4c(c3)CC(C)O4)C(=O)C(=O)N2CCCn2ccnc2)cc1 (stereo unspecified), which inhibition is on record?
Answer: -13.9% (inactive)

Question: Cc1cnc(C(=O)N2CCCC(N3CCN(c4ccccc4F)CC3)C2)cn1 (stereo unspecified) was tested. Which inhibition did it give?
Answer: 5.2% (inactive)

Question: How did the inhibition turn out when C/C(=N/Nc1nc(-c2ccccc2)c(CC(=O)O)s1)c1ccccc1 was run?
Answer: 7% (inactive)

Question: Which inhibition does the source give for CC(C)(C)OC(=O)c1c(N)n(CCCN2CCCC2=O)c2nc3ccccc3nc12 here?
Answer: 62.9% (active)

Question: What about the inhibition (average of repeat tests) of the same compound?
Answer: 40.3%

Question: How did the inhibition turn out when O=C(O)c1ccccc1NC(=O)c1ccccc1-c1ccccc1C(=O)O was run?
Answer: 9% (inactive)

Question: Which results are given for O=C1/C(=C/c2coc3ccc(O)cc3c2=O)SC(=S)N1c1ccccc1?
Answer: inhibition: 57% (active); inhibition (average of repeat tests): 34.2%

Question: With COc1cc(N/C=C2\CC(=O)NC(C)=C2C#N)cc(OC)c1OC as the compound, how does the inhibition read?
Answer: 51.7% (active)

Question: For CCc1nccn1CCC(=O)N1CCCC(N2CCN(c3ccccc3F)CC2)C1 (stereo unspecified), which inhibition is on record?
Answer: 4.2% (inactive)

Question: How did the inhibition turn out when Nc1ccc2nc3c(=O)[nH]c(=S)[nH]c3nc2c1 was run?
Answer: 93.4% (active)

Question: How did the inhibition turn out when O=[N+]([O-])C(=c1ccc2c(c1)N1C3=C(CCCC3)CC3CCCCC31N=2)[N+](=O)[O-] (stereo unspecified) was run?
Answer: 57.5% (active)

Question: For CC(C)(C)NC(=O)CN(Cc1cccs1)C(=O)CNS(=O)(=O)c1ccccc1, which inhibition is on record?
Answer: 5.5% (inactive)

Question: CCc1nc2cccnc2n1-c1ccc(C(=O)O)cc1 was tested. Which inhibition did it give?
Answer: 10.1% (inactive)

Question: For Cc1cccc(N=C2NC(=O)/C(=C/c3cn(C)c4ccccc34)S2)c1, which inhibition is on record?
Answer: 12.3% (inactive)

Question: Which inhibition does the source give for COc1ccc(CN2C3CCCC2CC(NC(=O)c2cccc(F)c2)C3)cc1 (stereo unspecified) here?
Answer: 8.9% (inactive)

Question: How did the inhibition turn out when O=c1c(/C=N/O)coc2ccc(Cl)cc12 was run?
Answer: 8.4% (inactive)

Question: Cc1sc2ncn(CC(=O)NCCN(C)C)c(=O)c2c1S(=O)(=O)N1CCC(C)CC1 was tested. Which inhibition did it give?
Answer: -5.2% (inactive)

Question: With Cc1ccc(C2Nc3cccc4cccc(c34)N2)cc1 as the compound, how does the inhibition read?
Answer: 8.5% (inactive)

Question: Which inhibition does the source give for CNC(=S)N/N=C/c1ccc(OCc2ccccc2)c(Br)c1 here?
Answer: 11.3% (inactive)

Question: With COCCNC(=O)c1ccc2nc(Cc3ccc(OC)c(OC)c3)oc2c1 as the compound, how does the inhibition read?
Answer: 4.2% (inactive)

Question: With Oc1ccccc1C1=NN(c2ccccc2)C(c2ccccc2)C1 (stereo unspecified) as the compound, how does the inhibition read?
Answer: 11% (inactive)

Question: Cc1ccc(N2NC(=O)/C(=C/C=C/c3ccco3)C2=O)cc1C was tested. Which inhibition did it give?
Answer: -18.1% (inactive)

Question: For CC(=O)N1c2ccc(S(=O)(=O)N3CCC(C(=O)NC4CCCC(C)C4C)CC3)cc2CC1C (stereo unspecified), which inhibition is on record?
Answer: -4.4% (inactive)

Question: For O=C1Nc2cc(C(=O)N3CCC(N4CCCCC4)CC3)ccc2S/C1=C\c1ccccc1, which inhibition is on record?
Answer: 10.8% (inactive)

Question: With O=C(/C=C/c1ccc(Cl)cc1)NCCCn1ccnc1 as the compound, how does the inhibition read?
Answer: 12.9% (inactive)

Question: For Cc1cc(/C=C2\SC(=O)N(C)C2=O)c(C)n1-c1cccc(C(=O)O)c1, which inhibition is on record?
Answer: 0.8% (inactive)

Reference: PubChem BioAssay AID2006 (Sanford-Burnham Center for Chemical Genomics, 2009)
